From PubChem BioAssay
hNpr1 antagonist = blocks ANP-stimulated signaling of human Npr1 receptor; HEK293 hNpr1 GloSensor cGMP, ANP-stimulated luminescence; Potency, µM (series often up to 46.3 µM), usual class: inhibitors; 1.6% of 76,000 active; AID 1347048; calls by dose curve; also: nearly all actives have a fitted effect of over 60% in size
Target sequence (P16066 whole entry, looked up): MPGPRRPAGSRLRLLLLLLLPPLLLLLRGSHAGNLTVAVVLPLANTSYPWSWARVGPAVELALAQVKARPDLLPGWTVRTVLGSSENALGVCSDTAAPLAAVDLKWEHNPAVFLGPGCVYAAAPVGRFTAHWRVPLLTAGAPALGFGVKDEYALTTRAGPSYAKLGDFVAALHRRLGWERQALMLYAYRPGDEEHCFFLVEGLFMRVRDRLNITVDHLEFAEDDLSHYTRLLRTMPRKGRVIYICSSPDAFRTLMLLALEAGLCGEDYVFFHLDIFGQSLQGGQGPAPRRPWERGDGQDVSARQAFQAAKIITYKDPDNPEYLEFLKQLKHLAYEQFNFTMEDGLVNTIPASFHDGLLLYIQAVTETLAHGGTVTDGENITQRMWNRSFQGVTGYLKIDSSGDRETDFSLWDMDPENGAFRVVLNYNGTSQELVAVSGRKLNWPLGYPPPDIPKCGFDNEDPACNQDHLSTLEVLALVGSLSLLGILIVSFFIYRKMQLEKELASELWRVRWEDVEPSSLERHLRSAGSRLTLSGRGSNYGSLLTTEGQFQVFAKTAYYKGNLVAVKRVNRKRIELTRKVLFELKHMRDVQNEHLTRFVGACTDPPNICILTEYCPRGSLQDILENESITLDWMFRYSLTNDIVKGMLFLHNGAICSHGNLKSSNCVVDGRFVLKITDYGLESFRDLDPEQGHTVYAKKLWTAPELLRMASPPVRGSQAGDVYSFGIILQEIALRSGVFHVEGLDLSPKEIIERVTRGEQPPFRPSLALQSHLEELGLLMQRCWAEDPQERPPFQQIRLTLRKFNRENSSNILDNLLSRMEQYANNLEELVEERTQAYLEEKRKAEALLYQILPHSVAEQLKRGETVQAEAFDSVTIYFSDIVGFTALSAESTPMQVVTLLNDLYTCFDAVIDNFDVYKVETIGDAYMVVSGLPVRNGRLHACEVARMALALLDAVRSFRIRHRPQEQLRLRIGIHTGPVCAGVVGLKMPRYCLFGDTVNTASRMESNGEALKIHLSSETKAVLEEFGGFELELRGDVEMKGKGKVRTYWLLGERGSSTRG
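HEK293 cells stably expressing human Npr1 and cGMP GloSensor pGS-40F, loaded 2 h with 2% GloSensor reagent, given compound 30 min at room temperature. Luminescence read before and 20 min after 0.1 nM hNppA.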
HEK293 tox = cytotoxic compounds in HEK 293 cells | Potency, µM (highest dose often 115 µM), hits mostly inhibitors | HEK 293 viability, ATP luminescence (CellTiter-Glo), 48-72 h | 6.6% of 94,000 active | AID 1345083; also: nearly all actives have a fitted effect of over 60% in size
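Read-out: CellTiter-Glo ATP luminescence. Cells: HEK 293, 250 cells/well. Exposure: 48 or 72 hr, 37 degree Celsius.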
GPT2 inhibitor = blocks human glutamate pyruvate transaminase 2; AID 1671188; Potency, µM (titrated, usually from 57.7 µM), hits mostly inhibitors; Recombinant GPT2, coupled pyruvate oxidase/HRP Amplex Red fluorescence; Q8TD30; 0.25% of 100,000 active; also: nearly all actives have a fitted effect of over 60% in size
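Inhibition is scored from Amplex Red fluorescence generated when pyruvate oxidase and HRP act on pyruvate released by GPT2. Reactions contain 10ng/uL enzyme, 250uM a-KG and 2mM L-alanine and run 30 min at room temperature.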
3T3 cytotox = cytotoxic compounds in NIH 3T3 cells. NIH 3T3 viability, CellTiter-Glo ATP luminescence, 48-72 h. Potency, µM (titrated, usually from 96.7 µM), usual class: inhibitors. 4.3% of 94,000 active. AID 1345082; also: nearly all actives have a fitted effect of over 55% in size
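Mouse fibroblast NIH 3T3 cells, 400 per well, received compound via pintool and were incubated for 48 or 72 hr prior to CellTiter-Glo ATP luminescence measurement.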
FLuc inh-1 = blocks purified firefly luciferase enzyme activity; P08659; purified P. pyralis luciferase, luminescence, biochemical; Potency, µM (series often up to 115 µM), most hits filed as inhibitors; 2.5% of 76,000 active; also: nearly all actives have a fitted effect of over 65% in size
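Biochemical qHTS: compound (6-point titration) added to 10uM D-luciferin plus 10uM ATP in Tris acetate pH 7.5 buffer with Mg, Tween-20 and BSA, then purified enzyme at 10nM; light output imaged.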
FLuc SDR -ATP = firefly luciferase binding stabilization, ATP absent | shares compounds with FLuc inh-1 | Purified FLuc-C-HiBiT, Nano-Glo HiBiT luminescence, no ATP | Potency, µM (doses to about 32.7 µM), usual class: activators | 7.8% of 1,300 active; also: nearly all actives have a fitted effect of over 55% in size
FLuc SDR ATP = binders stabilizing firefly luciferase, plus ATP | shares compounds with FLuc inh-1 | purified FLuc-C-HiBiT + ATP, HiBiT complementation luminescence | Potency, µM (doses to about 32.7 µM), actives largely listed as activators | 8.7% of 1,300 active | AID 1963319;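 also: signal reports ligand binding via conformational change of the enzyme rather than luciferase catalysis; nearly all actives have a fitted effect of over 55% in size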
FLuc inh-2 = firefly luciferase enzyme inhibition | shares compounds with FLuc inh-1 | purified FLuc-C-HiBiT enzyme, luciferin luminescence | 42% of 1,300 active | Potency, µM (titrated, usually from 32.7 µM), most hits filed as inhibitors | AID 1963320; also: nearly all actives have a fitted effect of over 70% in size
Of the large screens only hits and unclear results are named; the others gave an inactive call (follow-up assays come after a bar, where shown). Sampled rows, rich in hits. Any-hit rate of the full collection: about 10%. Unless noted, calls follow the shape of the dose curve; as a rule, active = well fitted curve in the direction sought with a large enough effect; inconclusive = small, poorly fitted or top-dose-only effect, or another doubt; inactive = no such curve, though single readings can be large; an effect the other way counts as inactive or inconclusive.

Nc1ccc2nc(-c3ccc(O)cc3)sc2c1	none (no result: hNpr1 antagonist, HEK293 tox, GPT2 inhibitor, 3T3 cytotox, FLuc inh-1) | FLuc SDR -ATP 3.9µM | FLuc SDR ATP inconclusive | FLuc inh-2 0.62µM
COC1CCOC2(CCN(C(=O)CCCc3ccccc3)CC2)C1 (stereo unspecified)	FLuc inh-1 6.3µM | FLuc SDR -ATP inactive | FLuc SDR ATP inconclusive | FLuc inh-2 inconclusive
COc1ccc(-c2cc3c(cn2)CN(Cc2ccncc2)CCN3)cc1	hNpr1 antagonist inconclusive, HEK293 tox inconclusive, 3T3 cytotox inconclusive, FLuc inh-1 3.2µM | FLuc SDR -ATP inactive | FLuc SDR ATP inconclusive | FLuc inh-2 inconclusive
CC(=O)Nc1cccc(-c2n[nH]c3c2CC(=O)N(CC2CC2)C3)c1	HEK293 tox inconclusive, 3T3 cytotox inconclusive
CCc1nc(C)c(C(=O)Nc2nn(C)c3cccc(N4CCOC4=O)c23)o1	none
COc1ccc(-c2nc3ccccc3o2)cc1NC(=O)c1cccnc1	none (no result: hNpr1 antagonist, HEK293 tox, GPT2 inhibitor, 3T3 cytotox, FLuc inh-1) | FLuc SDR -ATP inactive | FLuc SDR ATP inactive | FLuc inh-2 inconclusive
CN1CCc2nc3sc(C(=O)Nc4cccc(C#N)c4)c(N)c3cc2C1	none (no result: hNpr1 antagonist, HEK293 tox, GPT2 inhibitor, 3T3 cytotox, FLuc inh-1) | FLuc SDR -ATP inactive | FLuc SDR ATP inactive | FLuc inh-2 inactive
CNC(=O)c1cccc(-c2cnc(Nc3cccnc3OC)c3c2CCO3)c1	hNpr1 antagonist inconclusive, HEK293 tox 28µM, 3T3 cytotox 45µM, FLuc inh-1 3.5µM | FLuc SDR -ATP inactive | FLuc SDR ATP inactive | FLuc inh-2 5.1µM
CN1C(=O)C(CC(=O)NC2CCCC2)=C2CCCCC21 (stereo unspecified)	none
CN(C)CCNC(=O)c1cccc2c1CCN2C(=O)Nc1ccccc1	hNpr1 antagonist inconclusive, HEK293 tox inconclusive, FLuc inh-1 3.5µM | FLuc SDR -ATP inactive | FLuc SDR ATP 1.1µM | FLuc inh-2 0.7µM
Cc1ccc(NC(=O)N2CCc3c(C(=O)NCc4ccco4)cccc32)cc1	hNpr1 antagonist 1.1µM, HEK293 tox inconclusive, 3T3 cytotox inconclusive, FLuc inh-1 0.089µM | FLuc SDR -ATP 9.9µM | FLuc SDR ATP 0.078µM | FLuc inh-2 0.05µM
C[C@@H]1CN(c2nc(-c3ccccc3)no2)CC[C@@]1(O)C1CCC1	hNpr1 antagonist 5.6µM, HEK293 tox inconclusive, 3T3 cytotox inconclusive, FLuc inh-1 0.35µM | FLuc SDR -ATP inconclusive | FLuc SDR ATP inconclusive | FLuc inh-2 1.8µM
Cc1ccsc1C(=O)NC1CCCN(c2cc(-c3ccc(F)cc3)[nH]n2)C1 (stereo unspecified)	HEK293 tox inconclusive, 3T3 cytotox inconclusive, FLuc inh-1 inconclusive
Cc1ncc(C(=O)NCc2ccc3[nH]c(-c4ccccc4F)c(C)c3c2)c(C)n1	hNpr1 antagonist 7.9µM, HEK293 tox inconclusive, 3T3 cytotox inconclusive, FLuc inh-1 6.3µM | FLuc SDR -ATP inactive | FLuc SDR ATP inactive | FLuc inh-2 7.9µM
CCOc1ccc(CC(=O)N2CCN(c3cc(-c4ccc(Cl)cc4)[nH]n3)CC2)cc1	HEK293 tox inconclusive, 3T3 cytotox inconclusive
Cc1ccc2nc(CO[C@H]3CN(Cc4ccc(F)c(F)c4)C[C@H]3F)[nH]c2c1	HEK293 tox inconclusive, 3T3 cytotox inconclusive
CC(C)C[C@@H](N)[C@H](O)C(=O)N[C@H](C(=O)N[C@H](C(=O)N[C@@H](CC(=O)O)C(=O)O)C(C)C)C(C)C	none (no result: hNpr1 antagonist, HEK293 tox, 3T3 cytotox, FLuc inh-1)
CC1(c2ccccc2)N(Cc2ccccc2C#N)C(=O)OC12CCN(Cc1ccccc1F)CC2 (stereo unspecified)	HEK293 tox inconclusive, 3T3 cytotox inconclusive
COc1ccc(CN2CCC3(CC2)CC(=O)c2ccccc2O3)cc1	none
COCCN1C(=O)c2cccn2CC1CNC(=O)c1cc(C)nn1C (stereo unspecified)	none
CNC(=O)c1cccc(-c2cnc(NC(=O)Cc3ccccc3)c3c2CCO3)c1	hNpr1 antagonist 8.9µM, HEK293 tox inconclusive, 3T3 cytotox inconclusive, FLuc inh-1 0.45µM | FLuc SDR -ATP 11µM | FLuc SDR ATP inconclusive | FLuc inh-2 3.2µM
CCCNC(=O)C1C(c2cccc(NC(=O)c3ccc(C)cc3)c2)OC(=O)N1Cc1ccc(C)cc1 (stereo unspecified)	hNpr1 antagonist inconclusive, HEK293 tox inconclusive, 3T3 cytotox inconclusive, FLuc inh-1 8.9µM | FLuc SDR -ATP inactive | FLuc SDR ATP 4.4µM | FLuc inh-2 4.4µM
COc1ccc(-c2noc([C@@H]3C[C@@H](O)CN3Cc3cccs3)n2)cc1	FLuc inh-1 14µM | FLuc SDR -ATP inactive | FLuc SDR ATP inactive | FLuc inh-2 inconclusive
CN1CC(=O)N(C2CCNC2)Cc2c1ncnc2N(C)Cc1ccc(F)cc1 (stereo unspecified)	none (no result: hNpr1 antagonist, FLuc inh-1)
Cc1ccc(-c2ncc(NC(=O)c3ccccc3F)cn2)cc1	hNpr1 antagonist inconclusive, FLuc inh-1 0.56µM | FLuc SDR -ATP inactive | FLuc SDR ATP inconclusive | FLuc inh-2 2µM
CCOC(=O)c1ccc(NC(=O)c2nsc3ccccc23)cc1	none (no result: hNpr1 antagonist, HEK293 tox, GPT2 inhibitor, 3T3 cytotox, FLuc inh-1) | FLuc SDR -ATP inactive | FLuc SDR ATP inactive | FLuc inh-2 3.5µM
CCC(=O)N1CCN(c2nc3c(s2)CC(C(=O)O)CC3)CC1 (stereo unspecified)	3T3 cytotox inconclusive, FLuc inh-1 13µM | FLuc SDR -ATP inactive | FLuc SDR ATP inconclusive | FLuc inh-2 inconclusive
O=C(CN1CCCC1)N[C@H]1CC[C@H](Nc2nccc(-c3cccnc3)n2)C1	HEK293 tox 45µM, 3T3 cytotox inconclusive
O=C(OCc1ccccc1)N1CCC(Oc2cnc3c(ccn3-c3cncnc3)c2)CC1	hNpr1 antagonist inconclusive, HEK293 tox 79.4µM, 3T3 cytotox inconclusive
COc1cc(-c2nc3ccccc3s2)ccc1O	none (no result: hNpr1 antagonist, HEK293 tox, GPT2 inhibitor, 3T3 cytotox, FLuc inh-1) | FLuc SDR -ATP inactive | FLuc SDR ATP inactive | FLuc inh-2 11µM
COc1ccc(NC(=O)CN2C(=O)COc3ccc(C(=O)COc4cccc(F)c4)cc32)cc1	3T3 cytotox 40µM
CCn1ccnc1C1CCCN(C(=O)c2n[nH]c3c2CN(C)CC3)C1 (stereo unspecified)	none
CC(=O)N(C1CC1)C1CCOC2(CCN(C(=O)Cn3c(=O)oc4ccccc43)CC2)C1 (stereo unspecified)	none
OCCc1ccc(Nc2cnc3ccc(-c4cccc(CO)c4)nn23)cc1	HEK293 tox inconclusive, 3T3 cytotox inconclusive, FLuc inh-1 inconclusive
CCc1nc(-c2c3n(c(=O)n(Cc4ccc(F)cc4F)c2=O)CCCCC3)no1	none
CCOc1ccc(-n2nc(CO)c(C(=O)NCc3ccccn3)n2)cc1	none (no result: hNpr1 antagonist, HEK293 tox, GPT2 inhibitor, 3T3 cytotox, FLuc inh-1) | FLuc SDR -ATP inactive | FLuc SDR ATP inactive | FLuc inh-2 inconclusive
Cc1ccnn1CC(=O)N1CCOc2c(O)cc(-c3cccc(Cl)c3)cc2C1	HEK293 tox inconclusive, 3T3 cytotox inconclusive
